From PubChem BioAssay
Shiga inhibitor: A qHTS for Small Molecule Inhibitors of Shiga Toxin; 290,000 tested, 9.2% active; Vero cells, Shiga toxin protein synthesis inhibition reporter; inhibition, % at 38.7 µM; in the data active means inhibition mostly above about 28%, no sharp cut-off; inactive means mostly below about 43%; further: 0% is about no effect
CHX counter: Cycloheximide Counterscreen for Small Molecule Inhibitors of Shiga Toxin | cell reporter, cycloheximide protein synthesis inhibition counterscreen | max response, % | 300,000 tested, 12% active | AID 2314, 2010; in the data active means max response mostly above about 13%, no sharp cut-off; inactive means mostly below about 14%; further: read at 38.3 µM for the half of the compounds with a filed dose; 0% is about no effect
Pf growth 96h: Primary qHTS for delayed death inhibitors of the malarial parasite plastid, 96 hour incubation. P. falciparum luciferase reporter growth, 96 h. Potency, µM (titrated, usually from 28.7 µM), for the others: at the highest dose activity change, negative = inhibition, usual class: inhibitors. 320,000 tested, 6.9% active. AID 504834, 2011; further: potency means the concentration at half of the fitted maximal effect; on the % scale 0 is the no-effect control and ±100 the full control effect
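P. falciparum expressing integrated firefly luciferase, in erythrocytes at 2% hematocrit, 0.05% parasitemia, incubated with compounds 96 h at 37 C, 5% CO2. Growth inhibition read as loss of luminescence; two-generation exposure targets delayed-death apicoplast inhibitors.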
Pf growth 48h: Primary qHTS for delayed death inhibitors of the malarial parasite plastid, 48 hour incubation | P. falciparum luciferase growth in erythrocytes, 48 h | Potency, µM (doses to about 28.7 µM), without a hit: at the highest dose activity change, negative = inhibition, hits mostly inhibitors | 310,000 tested, 5.9% active; further: potency means the concentration at half of the fitted maximal effect; on the % scale 0 is the no-effect control and ±100 the full control effect
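Luminescence readout; reporter = integrated firefly luciferase in P. falciparum. RBC culture at 2% hematocrit, 0.1% parasitemia final, 37 C/5% CO2; decreased signal taken as growth inhibition.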
HCMV inh: qHTS Assay for inhibitors of the human cytomegalovirus (HCMV). 410,000 tested, 4.5% active. AID 1259415, 2018. HFF cells, HCMV-luciferase reporter, 72 h; hits give low values. activity change, negative = inhibition, % at 57.5 µM; in the data active means activity change below about -60%; inconclusive means no clear call, values can overlap the other calls; inactive means above about -39%; further: on the % scale 0 is the no-effect control and ±100 the full control effect
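HFF cells seeded 16 h at 37C, treated with compounds, infected with luciferase-reporter HCMV at MOI 1 PFU/cell; luciferase read at 72 h post infection, normalized to buffer-only and Salinomycin controls.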
Starred values were filed as active, the others as inactive; i = inactive; ? = inconclusive; . = no result shown; [ ] = dose if it differs, or a comment. Rows were chosen to be rich in hits. Some 20% of all compounds tested hit in one or more screens of this group. Unless noted, the call rests on the fitted dose curve; in most records, active means well fitted inhibition curve with a large enough effect; inconclusive means small, poorly fitted or top-dose-only effect, or another doubt; inactive means no such curve, though single readings can be large or run the other way.

SMILES	Shiga inhibitor	CHX counter	Pf growth 96h	Pf growth 48h	HCMV inh
CN1CCN(c2ccccc2NC(=O)c2ccc(OCc3ccccc3)cc2)CC1	-12	-3	13µM*	7.4µM*	13
COc1cccc(CN(C)C[C@H]2OCc3cnnn3CCCC(=O)N([C@H](C)CO)C[C@@H]2C)c1	.	.	.	.	4
O=C(C1=C[C@@H](c2csc3ccccc23)C[C@@H](OCCCCO)O1)N1CCN(Cc2ccc3c(c2)OCO3)CC1	-7	3	12µM*	?	2
COc1ccc2nc(C)cc(N3CCC(C(N)=O)CC3)c2c1	25	-2	-11%	19%	?
Cn1ccc2c(N3CCCCC3)cc3c(c21)C1CCC3O1 (centres undefined)	.	.	.	.	7
Cc1ccc(/C(N)=N/OC(=O)N2CCOCC2)cc1	16	22*	1µM*	?	-85*
COC(=O)C1=CN(Cc2ccccc2)C=C(C(=O)OC)C1c1cc(F)ccc1F	-7	6	7.4µM*	7.4µM*	-23
COc1cc(/C=N/NC(=S)Nc2cccc(S(=O)(=O)N(C)C)c2)cc(OC)c1O	-31	13	12µM*	-30%	0
NCC(c1ccccc1Cl)c1c[nH]c2ccccc12 (centres undefined)	-13	-1	?	9.3µM*	143
CC1CCN(S(=O)(=O)c2ccc(NC(=O)Cc3ccc(S(=O)(=O)N4CCOCC4)s3)cc2)CC1	.	.	?	-21%	?
Cc1ccccc1C(=O)N1CCC(C(=O)Nc2ccc(S(=O)(=O)N3CCCC3)cc2)CC1	6	-5	.	?	-27
Cc1ccc(C2(C)NC(=O)N(CC(=O)NCc3ccccc3Cl)C2=O)cc1 (centres undefined)	2	12*	-12%	-7%	-8
Cc1cc(C)n2nc(C(=O)Nc3nccs3)nc2n1	84*	23*	29%[5.75 µM]	98%	71
CC1CCC(N2CC(=O)N(C3CCCCC3)C(c3ccc(F)cc3)C2=O)CC1 (centres undefined)	.	.	.	.	-16
Nc1c2c(nc3sc4c(c13)CCCC4)-c1ccccc1CC2	97*	50*	i	-27%	?
CCCCOc1ccc(OC(=O)c2cccnc2)cc1	4	3	-31%	?	-1
Cc1ccc(CCNC(=O)C23C[C@H]4C[C@@H](C2)CC(n2nnc(C)n2)(C4)C3)cc1	59	41*	32%	-25%	-7
COc1cc2c(cc1OC)[C@@H](NC(=O)C(C)C)[C@H](OCc1ccccc1)C2	.	.	.	.	-19
CCC(C)NC(=O)c1ccc(COc2ccccc2Cl)cc1 (centres undefined)	46	15*	.	?	-16
CCCN1CCC(=O)N([C@H](CSc2ccc(Br)cc2)c2ccccc2)CC1	19	35*	?	0%	47
CCOc1ccccc1C(=O)NCC(=O)NCCc1ccc(S(N)(=O)=O)cc1	-10	-3	0%	8%	5
CSc1c(CC(=O)NCCCO)n(Cc2ccccc2)c2ccccc12	-2	-1	9.3µM*	-14%	24
CCOC(=O)c1ccsc1NC(=O)c1ccco1	2	10	?	24%	-13
COC(=O)CSc1nc2c(cnn2-c2ccc(Cl)cc2)c(=O)[nH]1	-6	-1	1%	13%	-5
COc1ccc(CN(C)C(=O)c2cc(S(=O)(=O)N3CCOCC3)ccc2N2CCCC2)cc1	.	.	?	9.3µM*	-37
SMILES	Shiga inhibitor	CHX counter	Pf growth 96h	Pf growth 48h	HCMV inh
O=C(CCC1CCCN(C(=O)CC2=CCCCC2)C1)N1CCN(c2ccccn2)CC1 (centres undefined)	-9	-2	?	-3%	?
CC1(c2ccc(Cl)cc2)CC(C)(C)N(C(=O)c2cccc(F)c2)c2ccccc21 (centres undefined)	.	.	.	.	-65*
O=C(NCc1ccc(Cl)cc1)C(=O)NCC1OCCN1C(=O)c1ccc(Cl)cc1 (centres undefined)	26	-6	-25%	-23%	-18
Cc1cc(F)ccc1NC(=O)C1CCN(C(=O)c2cnn(-c3ccccc3)c2-n2cccc2)CC1	.	.	.	.	-3
COC(=O)[C@@]12CCCCN1[C@H](c1ccc(-c3cc(C(C)=O)cs3)c(OC)c1)[C@H]1C(=O)N(C)C(=O)[C@H]12	.	.	?	4.1µM*	-22
Cc1ccc(S(=O)(=O)NCC2CCC(C(=O)N(C)Cc3ccccc3)CC2)cc1 (centres undefined)	.	.	.	.	0
COC(=O)c1ccc(NS(=O)(=O)c2ccccc2)o1	-6	-3	61%	7%	-12
O=[N+]([O-])c1cc(-n2cnnn2)ccc1N1CCC(Cc2ccccc2)CC1	-9	-3	11%	?	-103*
Cn1ncc(Cl)c1C(=O)Nc1ccc2c(c1)OCO2	47	21*	-2%	31%	51
NC(=NCc1ccco1)NC(=O)c1ccccc1	21*	27*	6%	46%	25
C=C(C)COc1ccc2c(C)c(CC(=O)N3C[C@H]4C[C@@H](C3)c3cccc(=O)n3C4)c(=O)oc2c1C	-5	-1	12µM*	?	?
COc1ccc(-n2c(SCC(=O)NCC3CCCO3)nc3ccccc3c2=O)cc1Cl (centres undefined)	.	.	.	.	-67*
O=C(N/N=C/c1ccc2ncccc2c1)c1ccco1	-2	9	234%	132%	5
CCOC(=O)[C@@H]1[C@H]2COc3cc(OC)ccc3[C@H]2N2C(=O)N(c3ccc(C(F)(F)F)cc3)C(=O)[C@]12C	.	.	.	.	-88*
COc1ccccc1CN1C[C@@H]2C[C@@H](c3ccccc3C)N3CCC[C@@]23C1=O	-8	-3	207%	?	-7
CC[n+]1ccc(/C=C/c2ccc(N(C)C)cc2)c2ccccc21	-24	-5	10%	0.59µM*	-99*
CC(=O)OC(C(=O)NC1CCCCC1)c1ccccc1F (centres undefined)	2	-1	9.3µM*	3%	-23
CC1Cc2nc(SCC(=O)N3CCOCC3)n(C)c(=O)c2S1 (centres undefined)	-9	-1	-2%	-3%	-4
COc1ccccc1/C=C1\SC(=O)N(CC(=O)N(C)C2CCS(=O)(=O)C2)C1=O (centres undefined)	2	2	14%	4%	-24
Cc1ccc(C(=O)N/C(N)=N/c2nc3ccccc3o2)cc1	23	10	7%	.	-10
C/C(=N\NC(=S)NCc1ccccc1)c1ccccc1F	46*	23	-28%	?	-5
COc1cccc(CNCc2cccc(Br)c2)c1OC	-5	11	249%	5%	-33
COc1cc(Cl)ccc1OCc1cc(C(=O)N2C[C@@H]3CCC[C@H]2C3)no1	145*	60*	-20%	23%	296
COc1ccc(N2CC(C(=O)N3CCN(C(=O)c4ccco4)CC3)CC2=O)cc1 (centres undefined)	-6	-6	14%	-16%	25
COc1ccc([C@H]2C(C(=O)O)=C[C@@H](C(C)(C)C)N2S(=O)(=O)c2ccc(C)cc2)cc1OC	.	.	.	.	1
CC(C)(C)NC(=O)C1CCN(C(=O)c2ccc(-c3ccccc3)cc2)CC1	15	14	.	9.3µM*	-14
CCOc1ccc2nc(NC3=NCN(Cc4ccco4)CN3)nc(C)c2c1	-19	-7	15µM*	?	.
